From ChEMBL document CHEMBL1961873, “Compounds: GSK PKIS; Assays: Nanosyn kinase panel” (2012)

Assays:
[1] = target: T1, Serine/threonine-protein kinase D2 (Homo sapiens) (UniProt Q9BZL6); conditions: at 1 µM;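 also: mean value of PRKD2 inhibition, from the GSK PKIS screening panel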
T1 sequence (whole entry): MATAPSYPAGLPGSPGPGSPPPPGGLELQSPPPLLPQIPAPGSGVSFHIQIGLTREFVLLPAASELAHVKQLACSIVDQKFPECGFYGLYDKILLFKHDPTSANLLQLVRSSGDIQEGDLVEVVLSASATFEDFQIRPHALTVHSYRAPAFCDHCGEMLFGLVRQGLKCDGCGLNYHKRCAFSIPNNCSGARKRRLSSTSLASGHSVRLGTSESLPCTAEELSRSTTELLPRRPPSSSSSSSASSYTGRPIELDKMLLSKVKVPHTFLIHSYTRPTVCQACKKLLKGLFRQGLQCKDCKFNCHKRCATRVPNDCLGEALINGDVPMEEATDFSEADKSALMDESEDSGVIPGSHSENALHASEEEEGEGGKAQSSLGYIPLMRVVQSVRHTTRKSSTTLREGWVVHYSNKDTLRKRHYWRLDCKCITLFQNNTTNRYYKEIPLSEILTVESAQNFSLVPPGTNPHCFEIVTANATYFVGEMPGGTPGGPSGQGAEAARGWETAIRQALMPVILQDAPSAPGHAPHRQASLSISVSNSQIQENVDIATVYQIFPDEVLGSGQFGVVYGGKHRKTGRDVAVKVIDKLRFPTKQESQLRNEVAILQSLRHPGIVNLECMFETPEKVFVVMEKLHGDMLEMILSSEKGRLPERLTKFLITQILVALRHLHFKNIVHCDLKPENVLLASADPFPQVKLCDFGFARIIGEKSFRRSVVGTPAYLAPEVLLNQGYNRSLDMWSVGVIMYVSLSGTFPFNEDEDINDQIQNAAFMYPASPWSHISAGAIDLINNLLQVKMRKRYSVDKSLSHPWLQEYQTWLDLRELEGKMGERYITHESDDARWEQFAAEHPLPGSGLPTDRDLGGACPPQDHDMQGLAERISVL

[2] = target: T2, Serine/threonine-protein kinase D3 (Homo sapiens) (UniProt O94806); conditions: at 0.1 µM
T2 sequence (whole entry): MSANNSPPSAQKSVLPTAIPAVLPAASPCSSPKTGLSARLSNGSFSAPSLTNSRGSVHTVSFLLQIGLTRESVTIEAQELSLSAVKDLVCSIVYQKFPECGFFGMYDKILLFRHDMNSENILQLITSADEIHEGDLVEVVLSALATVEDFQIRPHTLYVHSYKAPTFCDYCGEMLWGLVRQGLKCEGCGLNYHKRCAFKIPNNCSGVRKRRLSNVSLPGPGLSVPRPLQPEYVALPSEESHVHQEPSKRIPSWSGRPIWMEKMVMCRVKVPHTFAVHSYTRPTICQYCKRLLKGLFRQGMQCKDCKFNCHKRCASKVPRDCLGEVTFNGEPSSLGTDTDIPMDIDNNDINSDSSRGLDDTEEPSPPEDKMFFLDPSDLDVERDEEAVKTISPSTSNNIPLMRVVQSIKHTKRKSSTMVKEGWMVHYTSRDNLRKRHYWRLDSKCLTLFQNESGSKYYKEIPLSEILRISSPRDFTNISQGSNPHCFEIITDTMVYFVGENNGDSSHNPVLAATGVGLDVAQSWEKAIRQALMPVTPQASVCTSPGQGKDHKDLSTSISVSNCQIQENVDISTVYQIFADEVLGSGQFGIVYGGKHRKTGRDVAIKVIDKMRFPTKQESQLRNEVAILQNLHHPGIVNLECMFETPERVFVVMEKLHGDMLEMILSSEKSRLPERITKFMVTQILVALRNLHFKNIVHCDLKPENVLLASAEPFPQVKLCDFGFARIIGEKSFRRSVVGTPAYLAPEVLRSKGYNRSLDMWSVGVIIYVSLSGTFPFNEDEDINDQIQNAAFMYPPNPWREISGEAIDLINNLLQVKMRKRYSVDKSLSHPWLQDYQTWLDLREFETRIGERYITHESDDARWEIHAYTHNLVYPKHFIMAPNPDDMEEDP

[3] = target: T2, Serine/threonine-protein kinase D3 (Homo sapiens); conditions: at 1 µM
[4] = target: T3, cGMP-dependent protein kinase 1 (Homo sapiens) (UniProt Q13976); conditions: at 0.1 µM
T3 sequence (whole entry): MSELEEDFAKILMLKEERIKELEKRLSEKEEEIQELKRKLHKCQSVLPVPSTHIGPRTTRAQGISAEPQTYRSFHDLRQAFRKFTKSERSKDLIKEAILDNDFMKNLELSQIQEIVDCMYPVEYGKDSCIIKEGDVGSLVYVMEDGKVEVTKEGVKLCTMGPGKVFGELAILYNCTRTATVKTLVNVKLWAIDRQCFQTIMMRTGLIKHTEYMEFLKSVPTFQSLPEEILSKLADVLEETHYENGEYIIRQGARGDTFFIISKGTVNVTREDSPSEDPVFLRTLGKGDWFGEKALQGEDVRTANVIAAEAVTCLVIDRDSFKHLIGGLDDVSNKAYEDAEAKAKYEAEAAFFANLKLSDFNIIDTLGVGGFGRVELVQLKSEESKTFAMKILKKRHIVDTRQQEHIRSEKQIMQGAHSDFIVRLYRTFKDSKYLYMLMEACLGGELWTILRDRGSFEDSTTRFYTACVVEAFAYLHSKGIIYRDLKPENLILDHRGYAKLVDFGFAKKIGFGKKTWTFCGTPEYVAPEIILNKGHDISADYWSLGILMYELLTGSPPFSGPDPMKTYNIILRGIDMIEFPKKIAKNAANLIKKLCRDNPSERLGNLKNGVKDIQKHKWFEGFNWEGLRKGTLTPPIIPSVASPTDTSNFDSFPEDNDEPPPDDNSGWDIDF

[5] = target: T3, cGMP-dependent protein kinase 1 (Homo sapiens); conditions: at 1 µM
[6] = target: T4, cGMP-dependent protein kinase 2 (Homo sapiens) (UniProt Q13237); conditions: at 0.1 µM
T4 sequence (whole entry): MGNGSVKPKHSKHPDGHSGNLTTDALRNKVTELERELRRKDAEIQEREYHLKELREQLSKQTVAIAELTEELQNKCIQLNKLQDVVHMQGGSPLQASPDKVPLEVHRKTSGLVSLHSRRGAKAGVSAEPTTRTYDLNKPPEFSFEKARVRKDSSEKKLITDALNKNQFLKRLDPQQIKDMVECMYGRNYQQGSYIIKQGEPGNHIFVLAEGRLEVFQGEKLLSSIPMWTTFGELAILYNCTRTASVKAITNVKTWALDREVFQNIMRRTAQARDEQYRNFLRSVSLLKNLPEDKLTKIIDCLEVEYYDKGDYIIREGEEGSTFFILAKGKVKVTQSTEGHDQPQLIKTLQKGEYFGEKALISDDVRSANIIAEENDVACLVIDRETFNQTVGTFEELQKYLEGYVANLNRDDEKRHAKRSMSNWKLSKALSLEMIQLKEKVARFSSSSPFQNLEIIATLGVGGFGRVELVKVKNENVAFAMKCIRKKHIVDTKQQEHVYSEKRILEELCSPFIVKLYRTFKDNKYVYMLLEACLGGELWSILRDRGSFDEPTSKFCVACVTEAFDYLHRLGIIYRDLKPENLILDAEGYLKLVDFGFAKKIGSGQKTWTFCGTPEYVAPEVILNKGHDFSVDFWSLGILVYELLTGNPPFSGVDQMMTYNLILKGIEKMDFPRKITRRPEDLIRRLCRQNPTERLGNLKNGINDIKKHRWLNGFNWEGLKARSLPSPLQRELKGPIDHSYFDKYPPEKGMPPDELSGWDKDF

[7] = target: T4, cGMP-dependent protein kinase 2 (Homo sapiens); conditions: at 1 µM
[8] = target: T5, cAMP-dependent protein kinase catalytic subunit PRKX (Homo sapiens) (UniProt P51817); conditions: at 0.1 µM
T5 sequence (whole entry): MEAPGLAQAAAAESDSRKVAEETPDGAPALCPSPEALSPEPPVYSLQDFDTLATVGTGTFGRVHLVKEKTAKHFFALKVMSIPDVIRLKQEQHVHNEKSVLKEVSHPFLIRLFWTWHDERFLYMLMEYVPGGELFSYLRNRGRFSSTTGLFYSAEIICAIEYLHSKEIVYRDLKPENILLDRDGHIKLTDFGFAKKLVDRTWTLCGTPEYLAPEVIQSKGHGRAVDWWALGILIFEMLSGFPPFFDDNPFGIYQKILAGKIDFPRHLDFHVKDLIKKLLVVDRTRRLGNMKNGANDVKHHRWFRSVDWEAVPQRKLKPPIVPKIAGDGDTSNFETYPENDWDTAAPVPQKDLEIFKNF

[9] = target: T5, cAMP-dependent protein kinase catalytic subunit PRKX (Homo sapiens); conditions: at 1 µM
[10] = target: Rho-associated protein kinase 1 (Homo sapiens) (UniProt Q13464); conditions: at 0.1 µM
[11] = target: Rho-associated protein kinase 1 (Homo sapiens) (UniProt Q13464); conditions: at 1 µM
[12] = target: Rho-associated protein kinase 2 (Homo sapiens) (UniProt O75116); conditions: at 0.1 µM
[13] = target: Rho-associated protein kinase 2 (Homo sapiens) (UniProt O75116); conditions: at 1 µM
[14] = target: Ribosomal protein S6 kinase alpha-1 (Homo sapiens) (UniProt Q15418); conditions: at 0.1 µM
[15] = target: Ribosomal protein S6 kinase alpha-1 (Homo sapiens) (UniProt Q15418); conditions: at 1 µM
[16] = target: Ribosomal protein S6 kinase alpha-3 (Homo sapiens) (UniProt P51812); conditions: at 0.1 µM
[17] = target: Ribosomal protein S6 kinase alpha-3 (Homo sapiens) (UniProt P51812); conditions: at 1 µM
[18] = target: Ribosomal protein S6 kinase alpha-2 (Homo sapiens) (UniProt Q15349); conditions: at 0.1 µM
[19] = target: Ribosomal protein S6 kinase alpha-2 (Homo sapiens) (UniProt Q15349); conditions: at 1 µM
[20] = target: Ribosomal protein S6 kinase alpha-6 (Homo sapiens) (UniProt Q9UK32); conditions: at 0.1 µM;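 also: reported value is the mean inhibition of RSK4, from the GSK PKIS kinase inhibitor screen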
Chain of Ribosomal protein S6 kinase alpha-6 (Homo sapiens) (Q9UK32 whole entry): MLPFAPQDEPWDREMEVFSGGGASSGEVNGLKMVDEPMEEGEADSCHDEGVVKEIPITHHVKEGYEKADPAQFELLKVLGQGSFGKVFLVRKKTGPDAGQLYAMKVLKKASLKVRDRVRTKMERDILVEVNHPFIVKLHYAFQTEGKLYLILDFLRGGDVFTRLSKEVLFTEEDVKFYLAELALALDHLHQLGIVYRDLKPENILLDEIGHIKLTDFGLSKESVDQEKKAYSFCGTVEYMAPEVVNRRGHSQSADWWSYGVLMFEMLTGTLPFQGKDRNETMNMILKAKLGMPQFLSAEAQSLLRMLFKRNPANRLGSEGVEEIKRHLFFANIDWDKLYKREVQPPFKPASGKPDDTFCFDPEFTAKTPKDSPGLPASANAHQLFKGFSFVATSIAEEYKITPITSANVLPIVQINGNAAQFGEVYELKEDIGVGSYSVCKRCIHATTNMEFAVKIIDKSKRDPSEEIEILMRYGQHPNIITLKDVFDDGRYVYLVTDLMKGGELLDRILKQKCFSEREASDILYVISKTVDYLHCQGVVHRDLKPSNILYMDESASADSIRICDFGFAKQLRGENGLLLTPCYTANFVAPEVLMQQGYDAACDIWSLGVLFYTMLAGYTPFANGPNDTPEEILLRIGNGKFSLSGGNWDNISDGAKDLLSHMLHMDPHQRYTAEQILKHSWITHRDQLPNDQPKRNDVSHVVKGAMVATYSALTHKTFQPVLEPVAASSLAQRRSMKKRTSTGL

Chain of Rho-associated protein kinase 2 (Homo sapiens) (O75116 whole entry, looked up): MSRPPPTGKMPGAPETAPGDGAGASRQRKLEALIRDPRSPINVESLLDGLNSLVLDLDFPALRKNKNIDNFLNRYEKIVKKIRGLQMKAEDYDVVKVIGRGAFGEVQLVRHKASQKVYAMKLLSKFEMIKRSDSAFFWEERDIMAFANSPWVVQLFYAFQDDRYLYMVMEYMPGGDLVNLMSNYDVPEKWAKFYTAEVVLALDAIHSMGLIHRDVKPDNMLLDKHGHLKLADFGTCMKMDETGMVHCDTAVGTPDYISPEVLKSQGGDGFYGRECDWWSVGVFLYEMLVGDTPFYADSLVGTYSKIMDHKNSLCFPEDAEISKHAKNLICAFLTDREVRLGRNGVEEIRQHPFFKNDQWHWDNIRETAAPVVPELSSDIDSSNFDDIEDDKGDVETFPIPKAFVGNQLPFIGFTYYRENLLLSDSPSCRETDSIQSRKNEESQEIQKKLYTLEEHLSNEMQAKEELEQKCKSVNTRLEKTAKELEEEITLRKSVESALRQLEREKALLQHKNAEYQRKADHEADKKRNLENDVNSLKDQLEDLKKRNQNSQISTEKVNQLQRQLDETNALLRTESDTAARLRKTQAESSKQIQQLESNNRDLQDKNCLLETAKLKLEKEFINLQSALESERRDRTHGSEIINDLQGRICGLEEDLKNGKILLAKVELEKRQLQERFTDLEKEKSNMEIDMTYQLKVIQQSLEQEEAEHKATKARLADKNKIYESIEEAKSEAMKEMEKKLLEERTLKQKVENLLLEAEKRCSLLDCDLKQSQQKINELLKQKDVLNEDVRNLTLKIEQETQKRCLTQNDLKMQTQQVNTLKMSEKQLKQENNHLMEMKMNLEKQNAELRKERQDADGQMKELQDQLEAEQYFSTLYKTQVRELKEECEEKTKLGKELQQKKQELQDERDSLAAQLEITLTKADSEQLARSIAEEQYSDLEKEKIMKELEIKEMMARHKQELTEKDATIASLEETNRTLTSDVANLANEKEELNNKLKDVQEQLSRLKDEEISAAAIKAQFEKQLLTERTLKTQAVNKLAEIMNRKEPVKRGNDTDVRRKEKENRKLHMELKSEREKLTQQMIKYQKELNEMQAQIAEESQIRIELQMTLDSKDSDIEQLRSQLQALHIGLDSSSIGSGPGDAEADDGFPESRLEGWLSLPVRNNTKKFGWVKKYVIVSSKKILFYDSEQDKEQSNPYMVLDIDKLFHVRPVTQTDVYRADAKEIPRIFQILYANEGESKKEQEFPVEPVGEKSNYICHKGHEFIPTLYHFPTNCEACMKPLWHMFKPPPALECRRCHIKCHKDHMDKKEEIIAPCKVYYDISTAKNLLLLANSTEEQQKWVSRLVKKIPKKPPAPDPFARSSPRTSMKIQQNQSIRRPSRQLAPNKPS
Chain of Rho-associated protein kinase 1 (Homo sapiens) (Q13464 2-1354 limits assumed): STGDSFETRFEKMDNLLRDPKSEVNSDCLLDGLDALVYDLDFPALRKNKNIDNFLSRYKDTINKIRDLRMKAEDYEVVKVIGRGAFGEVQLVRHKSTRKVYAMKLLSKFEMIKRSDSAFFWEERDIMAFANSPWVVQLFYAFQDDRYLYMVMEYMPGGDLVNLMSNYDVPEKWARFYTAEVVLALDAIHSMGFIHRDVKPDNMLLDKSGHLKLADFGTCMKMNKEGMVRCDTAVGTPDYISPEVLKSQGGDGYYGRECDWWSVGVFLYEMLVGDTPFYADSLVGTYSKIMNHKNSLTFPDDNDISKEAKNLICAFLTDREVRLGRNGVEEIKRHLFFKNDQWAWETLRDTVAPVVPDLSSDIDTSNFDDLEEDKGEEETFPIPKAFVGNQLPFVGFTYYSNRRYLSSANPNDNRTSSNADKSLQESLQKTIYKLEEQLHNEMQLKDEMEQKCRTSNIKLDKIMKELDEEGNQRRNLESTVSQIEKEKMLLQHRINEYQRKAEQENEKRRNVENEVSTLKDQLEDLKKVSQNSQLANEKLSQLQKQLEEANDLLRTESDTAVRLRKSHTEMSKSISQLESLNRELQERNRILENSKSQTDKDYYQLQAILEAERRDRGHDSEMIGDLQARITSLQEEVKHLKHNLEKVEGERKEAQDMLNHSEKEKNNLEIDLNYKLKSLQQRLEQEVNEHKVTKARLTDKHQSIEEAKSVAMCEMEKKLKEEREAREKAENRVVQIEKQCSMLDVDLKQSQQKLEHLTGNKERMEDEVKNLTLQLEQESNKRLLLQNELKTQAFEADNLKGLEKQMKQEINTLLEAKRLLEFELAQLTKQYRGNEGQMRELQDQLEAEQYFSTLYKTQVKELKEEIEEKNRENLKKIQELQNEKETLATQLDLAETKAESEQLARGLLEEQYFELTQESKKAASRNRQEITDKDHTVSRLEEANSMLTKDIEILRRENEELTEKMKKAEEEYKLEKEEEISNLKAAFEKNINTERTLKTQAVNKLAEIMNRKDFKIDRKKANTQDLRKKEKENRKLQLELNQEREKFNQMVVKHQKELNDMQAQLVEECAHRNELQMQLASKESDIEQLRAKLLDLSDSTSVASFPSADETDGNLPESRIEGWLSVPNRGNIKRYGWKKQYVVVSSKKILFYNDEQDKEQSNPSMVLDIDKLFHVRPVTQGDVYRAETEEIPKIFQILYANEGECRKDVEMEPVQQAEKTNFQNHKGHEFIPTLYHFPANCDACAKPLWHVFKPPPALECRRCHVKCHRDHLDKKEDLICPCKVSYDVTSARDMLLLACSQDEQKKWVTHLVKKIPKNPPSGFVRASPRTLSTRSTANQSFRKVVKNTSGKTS
Chain of Ribosomal protein S6 kinase alpha-1 (Homo sapiens) (Q15418 whole entry): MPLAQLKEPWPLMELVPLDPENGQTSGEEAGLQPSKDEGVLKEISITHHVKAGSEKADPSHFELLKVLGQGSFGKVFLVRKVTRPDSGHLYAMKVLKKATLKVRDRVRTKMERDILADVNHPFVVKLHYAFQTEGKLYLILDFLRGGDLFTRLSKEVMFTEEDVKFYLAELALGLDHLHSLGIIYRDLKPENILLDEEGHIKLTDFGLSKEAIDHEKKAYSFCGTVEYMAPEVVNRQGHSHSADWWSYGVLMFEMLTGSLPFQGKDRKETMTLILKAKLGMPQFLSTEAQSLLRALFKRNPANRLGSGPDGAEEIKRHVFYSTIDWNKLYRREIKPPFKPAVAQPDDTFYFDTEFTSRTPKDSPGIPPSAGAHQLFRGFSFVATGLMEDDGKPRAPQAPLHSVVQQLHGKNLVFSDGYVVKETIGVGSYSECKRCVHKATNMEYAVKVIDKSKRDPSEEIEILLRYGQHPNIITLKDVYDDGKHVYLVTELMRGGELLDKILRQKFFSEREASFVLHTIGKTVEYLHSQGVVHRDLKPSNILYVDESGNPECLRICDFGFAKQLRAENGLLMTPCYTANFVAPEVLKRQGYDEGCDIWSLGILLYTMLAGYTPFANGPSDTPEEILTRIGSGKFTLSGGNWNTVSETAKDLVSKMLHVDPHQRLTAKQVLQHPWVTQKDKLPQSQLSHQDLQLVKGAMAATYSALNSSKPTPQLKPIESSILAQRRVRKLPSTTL
Chain of Ribosomal protein S6 kinase alpha-3 (Homo sapiens) (P51812 whole entry): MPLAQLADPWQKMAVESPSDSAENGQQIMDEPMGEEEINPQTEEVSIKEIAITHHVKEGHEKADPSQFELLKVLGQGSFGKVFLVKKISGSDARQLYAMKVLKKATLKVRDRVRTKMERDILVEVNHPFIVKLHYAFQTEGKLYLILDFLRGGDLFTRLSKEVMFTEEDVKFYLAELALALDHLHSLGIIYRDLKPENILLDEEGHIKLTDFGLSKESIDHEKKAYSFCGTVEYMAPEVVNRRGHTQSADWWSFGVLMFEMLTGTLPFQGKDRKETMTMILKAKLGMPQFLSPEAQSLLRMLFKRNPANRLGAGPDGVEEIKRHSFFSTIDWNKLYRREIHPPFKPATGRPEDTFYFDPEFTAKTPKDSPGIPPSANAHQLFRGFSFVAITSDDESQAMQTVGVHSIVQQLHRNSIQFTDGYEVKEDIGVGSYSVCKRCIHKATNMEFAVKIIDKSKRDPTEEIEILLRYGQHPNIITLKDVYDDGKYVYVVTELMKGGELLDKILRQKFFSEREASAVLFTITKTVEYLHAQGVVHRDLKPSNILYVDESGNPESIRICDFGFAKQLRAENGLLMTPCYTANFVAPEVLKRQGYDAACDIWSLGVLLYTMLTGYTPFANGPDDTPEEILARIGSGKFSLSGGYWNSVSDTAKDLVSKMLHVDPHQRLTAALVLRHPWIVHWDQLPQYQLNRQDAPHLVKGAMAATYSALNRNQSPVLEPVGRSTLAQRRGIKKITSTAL

Row | SMILES | inhibition [1] [%] | inhibition [2] [%] | inhibition [3] [%] | inhibition [4] [%] | inhibition [5] [%] | inhibition [6] [%] | inhibition [7] [%] | inhibition [8] [%] | inhibition [9] [%] | inhibition [10] [%] | inhibition [11] [%] | inhibition [12] [%] | inhibition [13] [%] | inhibition [14] [%] | inhibition [15] [%] | inhibition [16] [%] | inhibition [17] [%] | inhibition [18] [%] | inhibition [19] [%] | inhibition [20] [%]
1 | CS(=O)(=O)CCNCc1ccc(-c2ccc3ncnc(Nc4ccc(OCc5ccccc5)c(Br)c4)c3c2)o1 | -2.34 | -0.06 | -0.73 | 3.47 | 0.89 | 2.31 | 1.31 | 2.17 | 2.64 | 1.36 | 2.16 | 0.72 | 1.26 | -0.49 | 0.36 | -0.55 | -1.39 | 1.5 | 1.01 | -0.12
2 | CNC(=O)c1cncc(/C=C/c2c(C)cccc2C)c1 | -2.22 | -2.33 | -3.04 | -0.33 | 4.28 | 0.8 | 1.58 | 0.26 | 0.53 | -0.35 | 0.33 | 1.01 | 1.34 | 1.16 | 0.45 | 0.6 | -0.28 | 1.22 | 0.63 | 0.47
3 | O=C(Nc1n[nH]c2cc(-c3ccccc3)ccc12)C1CC1 | 5.1 | 5.75 | 6.47 | 3.2 | 3.14 | 1.66 | 2.57 | 1.37 | 0.63 | 1.2 | 1.05 | 2.59 | 0.78 | 0.84 | 1.81 | 1.2 | 0.07 | 3.06 | 3.36 | 3
4 | Fc1ccc(-c2c(-c3ccncc3)nc3n2CCS3)cc1 | 0.4 | 0.15 | 1.02 | 4.15 | 8.03 | 2.62 | 7.38 | 6.08 | 14.6 | 8.73 | 13.8 | 11.2 | 16.1 | 3.39 | 6.17 | 3.04 | 6 | 2.43 | 3.27 | 1.3
